# Pf Dd2 inh = inhibitors of Plasmodium falciparum Dd2 growth; P. falciparum Dd2 growth, SYBR Green, 72 h; Potency, µM (highest dose often 28.9 µM), hits mostly inhibitors; 120,000 compounds, 4.3% hits; AID 1347417; active = well fitted inhibition curve with a large enough effect; note: nearly all actives have a fitted effect of over 65% in size
#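 Readout: SYBR Green fluorescence, 485 nm excitation, 535 nm emission, after ~16 h lysis at 37C. Before that, Dd2-infected red cells (2.5% hematocrit) grew 72 h with compound, 29 uM top final concentration.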
# Numbers stand for hits; - = inactive; [ ] = dose if it differs, or a comment. The entries come from a sample that favours hits as a whole.
SMILES,Pf Dd2 inh
CCOc1ccc(CCNC(=O)C2CCN(Cc3nc(-c4ccc(OC)c(OC)c4)oc3C)CC2)cc1OCC,-
COCCN1CC2(CCCN(C(=O)c3ccccc3-n3cncn3)C2)CCC1=O (stereo not given),-
c1cncc(CN2CCC(Oc3nccnc3N3CCc4ccccc43)C2)c1 (stereo not given),3.5µM
N#Cc1ccccc1CN1CC[C@@H]2C(=O)NCCCCCCN(Cc3ccncc3)[C@@H]2C1,-
CCOCc1nc(C2CCCN(C(=O)C3(c4ccc(OC)cc4)CC3)C2)no1 (stereo not given),-
CCOc1cccc(C(=O)N2CCC(c3nc4ccccc4s3)CC2)c1,-
Cc1ccc(-n2ncc(C(=O)N3CCN(c4cccc(C)c4)C(C)C3)c2C2CCN(C(=O)OC(C)(C)C)CC2)cc1 (stereo not given),4.47µM
Cc1ccc(-n2c(C)nc3c(cnn3-c3ccccc3)c2=O)cc1,-
COc1cccc(N2C(=O)N(Cc3ccc(C#N)cc3)c3ccccc3S2(=O)=O)c1,-
COc1cc(C2N=C(N)Nc3nc4ccccc4n32)ccc1OCCC(C)C (stereo not given),-
O=[S+]([O-])(c1cccs1)N1CC(Oc2ccc3c(c2)OCO3)C1,-
Cc1ccc(C)c(C(=O)NCc2nnc3cc(-c4nc(C(C)C)no4)ccn23)c1,-
O=C(Nc1ccc(N2CCOCC2)cc1)C1(CCO)CCN(c2ncccn2)C1 (stereo not given),-
O=C(NCc1ccc(F)cc1)C1CCc2nnc(-c3ccc(Cl)nc3)n21 (stereo not given),7.1µM
CN1CCC(N2CCC(O)(c3csc(CN4CCc5ccccc5C4)n3)CC2)CC1,-
Cc1ccc(OCC(=O)N2CCC3(CC2)CC(N(C(=O)NC(C)C)C2CC2)CCO3)cc1 (stereo not given),-
COCCNC(=O)C1c2ccccc2C(=O)N(CC(C)C)C12CCCCC2 (stereo not given),-
Cc1ccc(Cn2cc(S(=O)(=O)c3ccccc3)c(=O)c3cc(F)c(N4CCOCC4)cc32)cc1,10µM
CC(=O)NC1(C)CN(Cc2ccc(-c3cccc(F)c3)s2)C1,-
COc1ccc(C(=O)N2CCC3(C2)C(=NC2CCCCC2)NC(=O)N3c2cccnc2)cc1 (stereo not given),-
COc1cccc(CNC(=O)c2ccc(Cn3c(SCc4ccccc4)nc4cccnc43)cc2)c1,10µM
Cc1ccc(C(=O)N2CCC(N3CCCOC3=O)CC2)cc1,-
CCCCN1CCN(C(=O)c2cnc(-c3ccccc3)nc2-c2ccncc2)CC1,-
O=C1c2c(nc(CNc3cccc(F)c3)n2Cc2ccccc2)NCCN1CCN1CCOCC1,-
CCc1nc2c(c(-c3ccc(Cl)cc3)n1)CN(Cc1cccc(F)c1)CC2,10µM
SMILES,Pf Dd2 inh
CC(C)c1ccc(C2=CC(c3cccc(Cl)c3)n3c(nc4ccccc43)N2)cc1 (stereo not given),11µM
CCCCN(CCCC)CCNC(=O)CN1C(=O)CSc2ccc(S(=O)(=O)N3CCCCC3)cc21,-
CNC(=O)N1CC(c2noc(C3CCCN3C(=O)c3ccc(C)s3)n2)C1 (stereo not given),-
CCc1nncn1C1CCN(C(=O)c2cc(F)ccc2Cl)CC1,-
COC(=O)[C@H](NC(=O)C1=C[C@@H](NC(=O)Nc2ccc(C)cc2)[C@@H](O)[C@H](O)C1)C(C)C,-
Cc1nc(CN2C(=O)OC3(CCN(CCCc4ccccc4)CC3)C2(C)c2ccccc2)cs1 (stereo not given),-
CCCCOc1ccc(C(=O)N2CCC(Cc3nc(-c4cnccn4)no3)CC2)cc1,-
Brc1ccc2nc(-c3ccccc3)c(Nc3ccc4c(c3)OCO4)n2c1,-
CCn1nccc1C(=O)N1CCC(c2nc(C3CCOCC3)no2)CC1,-
CCc1cccc2c(C(CC(=O)NCc3ccc4c(c3)OCO4)c3ccc(OC)c(OC)c3)c[nH]c12 (stereo not given),4µM
COc1ccc(NC(=O)CSc2nncn3c2cc2oc(C)cc23)cc1OC,-
Oc1ccc(-c2nc(C3CC3)nc3c2CCN(Cc2ccccc2)CC3)cc1,-
CCN1CCN(c2cc(C)c3cc(NC(=O)c4cccc(Cl)c4)ccc3n2)CC1,1.6µM
CCCc1noc(-c2cccn3c(CNC(=O)c4cc(Cl)ccc4F)nnc23)n1,-
CN(C)c1ccc(C(=O)Nc2ccc(-c3nc4ccccc4o3)cc2)cc1,-
Cc1c(Cl)cccc1-n1ncc(C(=O)N2CCC(C)CC2)c1C1CCN(C(=O)OC(C)(C)C)CC1,11µM
Cc1ccc(CN2Cc3[nH]cnc3C[C@H]2c2nc(-c3ccc4ccccc4c3)no2)cc1,-
Cc1ccc(Oc2c(C(F)(F)F)oc3c(CN4CCCCC4C)c(O)ccc3c2=O)cc1 (stereo not given),-
COc1cccc(NC(=O)N2CCCC(Cn3c(C)nc4cccnc43)C2)c1 (stereo not given),-
O=C(NCc1ccccc1)[C@@H]1COCC(=O)N1Cc1ccc(F)cc1,-
COc1ccccc1C(=O)N(Cc1ccco1)Cc1ccccc1F,-
COCc1cn(C[C@H]2C[C@@H](NC(=O)C3CCOCC3)[C@H](O)[C@@H]2O)nn1,-
CCC(=O)N1c2ccccc2CC1C(=O)NCCCN1CCN(c2ccc(OC)cc2)CC1 (stereo not given),-
COc1ccc(CNC(=O)CC[C@H]2CNC(=O)[C@@H]3[C@@H](CCN3Cc3ccc(C(=O)O)cc3)N2C)cc1,-
